# Records with an inconclusive call do not appear. Active and inactive are the calls of the source. The call rests on the fitted dose curve; in most records, active means well fitted curve in the direction sought with a large enough effect; inconclusive means small, poorly fitted or top-dose-only effect, or another doubt; inactive means no such curve, though single readings can be large; an effect the other way counts as inactive or inconclusive.
# Experiments:
# [1] = Quantitative High-Throughput drug screen in 47 multiple myeloma cell lines against the NCATS MIPE library collection: JIM3_ECACC cell viability assay (AID 1918963; further: nearly all actives have a fitted effect of over 35% in size)
# Outline: (§1)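 Myeloma cell lines, 500 cells per well, exposed to MIPE 4.0 library compounds for 48 h at 37C, 5% CO2. Viability from ATP by CellTiter-Glo luminescence; normalised to DMSO (100%) and media-only (0%) wells.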
# [2] = Quantitative High-Throughput drug screen in 47 multiple myeloma cell lines against the NCATS MIPE library collection: INA6_PLB cell viability assay (AID 1918965; further: nearly all actives have a fitted effect of over 55% in size)
# Outline: as §1
# [3] = Quantitative High-Throughput drug screen in 47 multiple myeloma cell lines against the NCATS MIPE library collection: JJN3_DSMZ cell viability assay (AID 1918966; further: nearly all actives have a fitted effect of over 50% in size)
# Outline: (§2)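 Approved and investigational drugs from MIPE 4.0 were added by pin tool to 500 cells per well. After 48 hours at 37C, ATP-based CellTiter-Glo luminescence indicated remaining viability.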
# [4] = Quantitative High-Throughput drug screen in 47 multiple myeloma cell lines against the NCATS MIPE library collection: H1112_PLB cell viability assay (AID 1918967; further: nearly all actives have a fitted effect of over 30% in size)
# Outline: as §2
# [5] = Quantitative High-Throughput drug screen in 47 multiple myeloma cell lines against the NCATS MIPE library collection: Karpas25_ECACC cell viability assay (AID 1918968; further: nearly all actives have a fitted effect of over 35% in size)
# Outline: as §2
# [6] = Quantitative High-Throughput drug screen in 47 multiple myeloma cell lines against the NCATS MIPE library collection: KMS27_JCRB cell viability assay (AID 1918970); further: nearly all actives have a fitted effect of over 30% in size
# Outline: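 ATP-based viability (CellTiter-Glo luminescence) is measured in cells treated 48 h with approved and investigational drugs at 37 °C. Controls are DMSO-only wells for full viability and media-only wells for none.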
# [7] = Quantitative High-Throughput drug screen in 47 multiple myeloma cell lines against the NCATS MIPE library collection: KMS12BM_JCRB cell viability assay (AID 1918971); further: nearly all actives have a fitted effect of over 35% in size
# Outline: (§3)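 We plated 500 myeloma cells per well, pinned in MIPE 4.0 compounds, and incubated for 48 hours at 37C. ATP was then quantified with CellTiter-Glo, with DMSO and media-only wells defining 100% and 0%.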
# [8] = Quantitative High-Throughput drug screen in 47 multiple myeloma cell lines against the NCATS MIPE library collection: KMS12PE_JCRB cell viability assay (AID 1918972); further: nearly all actives have a fitted effect of over 30% in size
# Outline: as §1
# [9] = Quantitative High-Throughput drug screen in 47 multiple myeloma cell lines against the NCATS MIPE library collection: KMS20_JCRB cell viability assay (AID 1918973); further: nearly all actives have a fitted effect of over 45% in size
# Outline: as §2
# [10] = Quantitative High-Throughput drug screen in 47 multiple myeloma cell lines against the NCATS MIPE library collection: KMS21BM_JCRB cell viability assay (AID 1918974); conditions: ATP luminescence, 48 h; viability: at 45.8 µM (top of the series) unless noted
# Outline: as §2
# [11] = Quantitative High-Throughput drug screen in 47 multiple myeloma cell lines against the NCATS MIPE library collection: MMM1_PLB cell viability assay (AID 1918976); further: nearly all actives have a fitted effect of over 35% in size
# Outline: (§4)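 500 cells/well per myeloma line exposed to pinned MIPE 4.0 compounds for 48 h at 37 °C, 5% CO2. Viability read as ATP by CellTiter-Glo luminescence, normalised to DMSO-only (100%) and media-only (0%) wells.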
# [12] = Quantitative High-Throughput drug screen in 47 multiple myeloma cell lines against the NCATS MIPE library collection: MOLP8_DSMZ cell viability assay (AID 1918977); further: nearly all actives have a fitted effect of over 45% in size
# Outline: as §4
# [13] = Quantitative High-Throughput drug screen in 47 multiple myeloma cell lines against the NCATS MIPE library collection: NCIH929_DSMZ cell viability assay (AID 1918978); further: nearly all actives have a fitted effect of over 35% in size
# Outline: as §4
# [14] = Quantitative High-Throughput drug screen in 47 multiple myeloma cell lines against the NCATS MIPE library collection: OCIMY1_PLB cell viability assay (AID 1918979); further: nearly all actives have a fitted effect of over 35% in size
# Outline: as §4
# [15] = Quantitative High-Throughput drug screen in 47 multiple myeloma cell lines against the NCATS MIPE library collection: MM1S_ATCC cell viability assay (AID 1918980); further: nearly all actives have a fitted effect of over 45% in size
# Outline: as §4
# [16] = Quantitative High-Throughput drug screen in 47 multiple myeloma cell lines against the NCATS MIPE library collection: MM1R_ATCC cell viability assay (AID 1918981); further: nearly all actives have a fitted effect of over 35% in size
# Outline: as §4
# [17] = Quantitative High-Throughput drug screen in 47 multiple myeloma cell lines against the NCATS MIPE library collection: LP1_DSMZ cell viability assay (AID 1918982); further: nearly all actives have a fitted effect of over 35% in size
# Outline: as §4
# [18] = Quantitative High-Throughput drug screen in 47 multiple myeloma cell lines against the NCATS MIPE library collection: KMS28PE_JCRB cell viability assay (AID 1918983); further: nearly all actives have a fitted effect of over 35% in size
# Outline: as §4
# [19] = Quantitative High-Throughput drug screen in 47 multiple myeloma cell lines against the NCATS MIPE library collection: JIM1_ECACC cell viability assay (AID 1918964)
# Outline: as §2
# [20] = Quantitative High-Throughput drug screen in 47 multiple myeloma cell lines against the NCATS MIPE library collection: KMS26_JCRB cell viability assay (AID 1918975); further: nearly all actives have a fitted effect of over 45% in size
# Outline: as §3
# Potency means the concentration at half of the fitted maximal effect.
Structure (SMILES),Potency [1],Potency [2],Potency [3],Potency [4],Potency [5],Potency [6],Potency [7],Potency [8],Potency [9],Potency [10],Potency [11],Potency [12],Potency [13],Potency [14],Potency [15],Potency [16],Potency [17],Potency [18],Potency [19],Potency [20]
O=C(NCCCNc1nc(Nc2cccc(NC(=O)N3CCCC3)c2)ncc1I)c1cccs1,5.26 µM (active),0.662 µM (active),16.6 µM (active),9.35 µM (active),5.26 µM (active),inactive,18.7 µM (active),inactive,3.32 µM (active),inactive,23.5 µM (active),5.26 µM (active),5.9 µM (active),18.7 µM (active),18.7 µM (active),20.9 µM (active),18.7 µM (active),18.7 µM (active),,
COc1cccc2nc(-c3cccs3)nc(NN3C(=O)C=C(C)C3=O)c12,0.148 µM (active),,1.18 µM (active),1.18 µM (active),0.0264 µM (active),0.235 µM (active),0.105 µM (active),,0.059 µM (active),0.235 µM (active),5.9 µM (active),,0.235 µM (active),0.187 µM (active),0.418 µM (active),0.187 µM (active),0.187 µM (active),2.64 µM (active),0.105 µM (active),
Cn1c2cc(S(C)=O)sc2c2cnn(Cc3cccc(N)c3)c(=O)c21 (centres undefined),inactive,,inactive,inactive,inactive,,inactive,inactive,,,3.32 µM (active),,inactive,inactive,inactive,inactive,,inactive,inactive,inactive
CC(C)CC(=O)Nc1n[nH]c2c1CN(C(=O)C1CCN(C)CC1)C2(C)C,0.833 µM (active),0.296 µM (active),2.09 µM (active),3.32 µM (active),1.87 µM (active),1.18 µM (active),1.66 µM (active),2.35 µM (active),1.05 µM (active),0.0296 µM (active),4.69 µM (active),0.418 µM (active),0.743 µM (active),,0.0662 µM (active),0.662 µM (active),1.87 µM (active),1.18 µM (active),,3.32 µM (active)
CC(=O)SC[C@@H](C)C(=O)N1CCC[C@H]1C(=O)N[C@@H](Cc1ccccc1)C(=O)O,inactive,inactive,,,inactive,,inactive,inactive,,,1.87 µM (active),inactive,inactive,,,inactive,inactive,,inactive,
Cc1cccc(C=NNc2cc(N3CCOCC3)nc(OCCc3ccccn3)n2)c1,2.35 µM (active),14.8 µM (active),,,13.2 µM (active),,14.8 µM (active),0.332 µM (active),6.62 µM (active),,16.6 µM (active),,14.8 µM (active),,16.6 µM (active),6.62 µM (active),11.8 µM (active),,0.935 µM (active),0.118 µM (active)
O=c1[nH]c(=O)n(C2CCCO2)cc1F (centres undefined),inactive,,inactive,inactive,inactive,inactive,19.1 µM (active),inactive,,inactive,,,inactive,inactive,,inactive,inactive,inactive,inactive,inactive
C[C@H]1C[C@@H]2[C@@H]([C@@H](O)C[C@@]3(C)[C@H]2CC[C@]3(O)C(=O)CO)[C@@]2(C)C=CC(=O)C=C12,inactive,,inactive,,0.105 µM (active),,inactive,inactive,,,inactive,,inactive,inactive,,inactive,0.0833 µM (active),inactive,inactive,inactive
Clc1cccc(-c2nnnn2Cc2cccnc2)c1Cl,inactive,inactive,,,16.6 µM (active),,,inactive,inactive,,,inactive,,inactive,,inactive,inactive,inactive,inactive,
Cc1cc(Nc2cc(NC(=O)c3c(Cl)cccc3Cl)ccn2)nc(N)n1,0.469 µM (active),0.935 µM (active),0.743 µM (active),1.05 µM (active),13.2 µM (active),0.264 µM (active),18.7 µM (active),0.166 µM (active),10.5 µM (active),0.418 µM (active),,23.5 µM (active),9.35 µM (active),,0.209 µM (active),0.469 µM (active),0.418 µM (active),26.4 µM (active),,16.6 µM (active)
CC[C@H](CO)Nc1nc(NCc2ccccc2)c2ncn(C(C)C)c2n1,26.4 µM (active),,18.7 µM (active),18.7 µM (active),20.9 µM (active),,,,,4.18 µM (active),,,10.5 µM (active),,20.9 µM (active),26.4 µM (active),26.4 µM (active),,6.62 µM (active),33.2 µM (active)
COc1cc(Nc2ncc(F)c(Nc3ccc4c(n3)N(COP(=O)(O)O)C(=O)C(C)(C)O4)n2)cc(OC)c1OC,1.66 µM (active),0.833 µM (active),,1.66 µM (active),3.32 µM (active),,,,1.66 µM (active),0.743 µM (active),,,3.72 µM (active),,20.9 µM (active),,,,1.18 µM (active),
Cc1cn2c(-c3cn[nH]c3)cnc2c(Nc2ccc(C(=O)N3CCNCC3)cc2F)n1,23.5 µM (active),16.6 µM (active),,20.9 µM (active),18.7 µM (active),,14.8 µM (active),5.26 µM (active),18.7 µM (active),,14.8 µM (active),,8.33 µM (active),,4.69 µM (active),20.9 µM (active),,18.7 µM (active),2.09 µM (active),16.6 µM (active)
CC(=O)OCCN1C(=O)c2c(C)nc3ccc(S(=O)(=O)N4CCOCC4)cc3c2C1=O,inactive,inactive,,,inactive,,inactive,inactive,,,,inactive,inactive,,,inactive,inactive,inactive,inactive,
O=C(O)CO.[NH2-].[NH2-].[Pt+2],inactive,,inactive,inactive,inactive,,inactive,inactive,,,,,,inactive,,,inactive,inactive,inactive,inactive
Cn1c(CNc2ccc(C(=N)N)cc2)nc2cc(C(=O)N(CCC(=O)O)c3ccccn3)ccc21,inactive,,,inactive,,inactive,inactive,inactive,,,,inactive,,,14.4 µM (active),inactive,,inactive,inactive,inactive
CCN1CCN(CC(=O)Nc2ccc(-c3cccc4c(=O)cc(N5CCOCC5)oc34)c3sc4ccccc4c23)CC1,1.18 µM (active),,3.72 µM (active),6.62 µM (active),0.264 µM (active),0.418 µM (active),1.05 µM (active),2.35 µM (active),1.18 µM (active),,2.35 µM (active),0.526 µM (active),0.187 µM (active),5.9 µM (active),7.43 µM (active),1.48 µM (active),1.48 µM (active),5.26 µM (active),0.469 µM (active),1.32 µM (active)
CNC(=O)CN1CCC(Oc2cc3c(Nc4cccc(Cl)c4F)ncnc3cc2OC)CC1,0.0332 µM (active),0.0235 µM (active),,,0.0187 µM (active),0.001 µM (active),0.0187 µM (active),0.0105 µM (active),0.0418 µM (active),,,,0.059 µM (active),,0.0105 µM (active),,,0.0833 µM (active),0.001 µM (active),
NCC(=O)Nc1ccc(-n2nc(C(F)(F)F)cc2-c2ccc3c(ccc4ccccc43)c2)cc1,18.7 µM (active),18.7 µM (active),20.9 µM (active),20.9 µM (active),16.6 µM (active),,,0.526 µM (active),9.35 µM (active),,23.5 µM (active),,16.6 µM (active),,,,23.5 µM (active),29.6 µM (active),,
Cc1cc(CN2CCN(c3c(Br)cnc4nc(-c5ccc(N6CCN(C)CC6)cc5)[nH]c34)CC2)no1,7.43 µM (active),2.64 µM (active),10.5 µM (active),10.5 µM (active),3.32 µM (active),inactive,18.7 µM (active),,2.35 µM (active),,23.5 µM (active),7.43 µM (active),2.35 µM (active),14.8 µM (active),5.9 µM (active),13.2 µM (active),26.4 µM (active),,,7.43 µM (active)
CCCCN1CCC(CNC(=O)c2c3n(c4ccccc24)CCCO3)CC1,18.7 µM (active),16.6 µM (active),2.09 µM (active),9.35 µM (active),8.33 µM (active),,10.5 µM (active),,13.2 µM (active),,5.26 µM (active),,4.69 µM (active),,3.72 µM (active),,,23.5 µM (active),,
CCC[C@H](NC(=O)C(C#N)=Cc1cccc(Br)n1)c1ccccc1,1.48 µM (active),1.32 µM (active),2.09 µM (active),2.35 µM (active),1.48 µM (active),7.43 µM (active),2.96 µM (active),,,,2.96 µM (active),1.48 µM (active),1.05 µM (active),6.62 µM (active),7.43 µM (active),1.66 µM (active),5.26 µM (active),,,
Cc1cc(N2CCOCC2)cc2[nH]c(-c3c(NC[C@@H](O)c4cccc(Cl)c4)cc[nH]c3=O)nc12,0.132 µM (active),0.296 µM (active),1.48 µM (active),0.166 µM (active),0.0833 µM (active),0.332 µM (active),16.6 µM (active),,0.0935 µM (active),,0.166 µM (active),11.8 µM (active),0.0526 µM (active),0.296 µM (active),0.187 µM (active),0.187 µM (active),,0.332 µM (active),,

# Source: PubChem BioAssay (NCATS)
